High-throughput results from PubChem.
Most compounds without a hit are left out; they make up all but 2.2% or so of the library.
Mito fusion act – inhibitors of mitochondrial division or activators of mitochondrial fusion; S. cerevisiae fusion-defective mutant growth rescue, CellTiterGlo 48 h; Potency, µM (doses to about 46.1 µM), inactives show at the highest dose growth rescue (activation), actives largely listed as activators; hit rate 0.23% among 320,000; AID 485298; also: % of control where 0% means no effect; nearly all actives have a fitted effect of over 45% in size
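Yeast fusion mutant, YPEG (non-fermentable carbon), compound, 48 h at 37C non-permissive; CellTiterGlo added, 10 min RT, luminescence read. Rescued growth = division inhibition.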
aSyn yeast inh – alpha-synuclein toxicity inhibition in yeast; Potency, µM (series often up to 46.1 µM), inactives show at the highest dose growth rescue (activation), most hits filed as activators; hit rate 0.14% among 370,000; AID 652106; Yeast expressing alpha-synuclein, growth rescue, BacTiter-Glo, 24 h; also: % of control where 0% means no effect; nearly all actives have a fitted effect of over 65% in size
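Readout is rescue of growth in alpha-synuclein-expressing yeast, so inhibitors of toxicity appear as activators. Growth after 24 hr at 30 deg C in galactose medium is quantified by luminescence.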
Abeta rescue – A-beta toxicity reversal in yeast; yeast expressing A-beta42, growth rescue, OD600, 48 h; response scale: 0% DMSO, 100% iron-clioquinol control; Potency, µM (doses to about 46.1 µM), most hits filed as activators; hit rate 0.063% among 410,000; also: nearly all actives have a fitted effect of over 55% in size
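Yeast A-beta toxicity model in growth medium with pinned compounds, 48 h at 30 C; growth read as absorbance at 600 nm. Normalized to FeCl3/clioquinol equimolar mix (positive) and DMSO (negative).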
TDP-43 yeast inh – TDP-43 toxicity inhibition in yeast | TDP-43 expressing yeast growth rescue, BacTiter-Glo, 24 h | Potency, µM (titrated, usually from 46.1 µM), for inactives: top-dose growth rescue (activation), hits mostly activators | hit rate 1.8% among 410,000 | AID 652104; also: % of control where 0% means no effect; nearly all actives have a fitted effect of over 50% in size
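Readout is BacTiter-Glo luminescence of cell growth, so inhibitors register as activators. TDP-43-expressing yeast at OD600=0.02 in galactose medium, after raffinose pregrowth to mid-log, were incubated with compound for 24 hr at 30 deg C.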
FUS yeast rescue – FUS proteinopathy suppression in yeast | S. cerevisiae FUS-expressing, growth rescue, OD600, 24 h | Potency, µM (top dose mostly 76.6 µM), hits mostly activators | hit rate 0.24% among 390,000;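 also: plate controls were DMSO vehicle for no effect and reference control for full effect; nearly all actives have a fitted effect of over 55% in size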
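Compound concentration series was pinned onto galactose-induced FUS-expressing yeast seeded at OD 0.005. Plates sat 24hr at 30C; absorbance at 600 nm gave growth. DMSO served as background control.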
Numbers without * were called inactive; i = inactive; ? = inconclusive; / = not tested or not shown; [ ] = dose if it differs, or a comment. Calls follow the shape of the dose curve; as a rule, active = well fitted curve in the direction sought with a large enough effect; inconclusive = small, poorly fitted or top-dose-only effect, or another doubt; inactive = no such curve, though single readings can be large; an effect the other way counts as inactive or inconclusive. Potency is read from the fitted curve at half-maximal effect.

SMILES	Mito fusion act	aSyn yeast inh	Abeta rescue	TDP-43 yeast inh	FUS yeast rescue
O=C(O)CN1C(=O)/C(=C\c2cccc(OCc3ccc(F)cc3)c2)SC1=S	-1.4%	-5.2%	5.01µM*	9.0%	i
COc1c(C)cc(Br)cc1C(=O)Nc1cccc(NC(=O)c2ccco2)c1	20µM*	-20.3%	i	?	/
O=C(COC(=O)/C=C/c1ccc(C(F)(F)F)cc1)NCC1CCCO1 (stereo not drawn)	-3.2%	6.9%	i	25.1µM*	i
Cc1cccc2c(=O)n(C(=O)c3ccccc3)c(N)nc12	/	7.2%	i	20µM*	i
CCOc1ccccc1NC(=O)CN1c2ccccc2S(=O)(=O)c2ccccc21	/	/	i	-0.7%	i
Cc1ccc(NC2=C(Cl)C(=O)OC2OC(=O)c2ccccc2)c(C)c1 (stereo not drawn)	?	22.5%	i	22.5%[9.22 µM]	i
Cc1cc(SCC(=O)c2ccc(O)c(O)c2)nc2ccccc12	3.5%	?	i	22.4µM*	i
Cc1ccccc1CC(=O)Nc1nnc(-c2cccnc2)s1	/	/	/	/	i
CCc1ccccc1S(=O)(=O)Cc1ccc(C(=O)NCc2ccc(Cl)cc2)o1	/	/	i	35.5µM*	i
CCC1CCc2sc(C(=O)N(C)CC(=O)Nc3ccc(N4CCOCC4)cc3)cc2C1 (stereo not drawn)	16.1%	6.0%	i	8.91µM*	i
CO[C@H]1CC[C@@]2(C)[C@@H](CC[C@@H]3[C@@H]2CC[C@@]2(C)[C@H]3C[C@H](C(=O)O)O[C@]23CCCO3)C1	/	21.8%	i	15.8µM*	i
O=C(CSc1nnc(COc2ccccc2Cl)o1)NC(=O)NC1CCCC1	0.9%	17.8µM*	i	2.7%	?
COc1ccc(CNC(=O)C2CCN(C(=O)N3CCOc4ccc(Cl)cc43)CC2)cc1	/	/	i	0.0%	i
CSc1ccc(/C=C/C(=O)c2ccc(O)cc2)cc1	28.7%	-11.0%	?	14.1µM*	i
COc1ccccc1C1=CC(=O)C[C@H](c2ccc3c(c2)OCO3)C1	13.0%	1.7%	i	?	i
Cn1c(=O)[nH]c(=O)c2c1nc(NCCO)n2CC(O)COc1ccccc1 (stereo not drawn)	/	/	i	0.7%	i
CC1=NNC(=O)/C1=C\c1cn(-c2ccccc2)nc1-c1ccc(F)cc1	-1.8%	-70.5%	i	11.2µM*	?
S=C(NCCc1ccc(Cl)cc1)NC1CCCC1	-9.4%	-13.8%	10µM*	20.6%	i
CCCCn1c(NC(=O)c2ccccc2)nc2ccccc21	3.8%	25.1µM*	i	?	i
CCOc1ccc(NS(=O)(=O)c2ccc(NS(C)(=O)=O)cc2)cc1	1.5%	-9.7%	i	-8.8%	i
Cc1ccccc1OCCOC(=O)c1c(-c2ccccc2)noc1C	-16.9%	1.2%	i	-0.8%	i
CC(C)Cn1c(-c2ccc(S(=O)(=O)N3CCCC3)cc2)csc1=Nc1ccccc1	/	/	i	7.7%	?
COc1cc(N2C(=O)C=CC2=O)ccc1N1C(=O)C=CC1=O	/	14.7%	i	20µM*	/
CCc1ccc2oc(C(=O)Nc3cccnc3)c(C)c2c1	9.9%	-2.4%	i	-8.5%	i
COc1ccc(C(=O)c2sc3nc4c(c(C(F)(F)F)c3c2N)CN(C(C)=O)CC4)cc1OC	/	4.7%	i	9.4%	i
SMILES	Mito fusion act	aSyn yeast inh	Abeta rescue	TDP-43 yeast inh	FUS yeast rescue
COC(=O)c1sccc1Oc1c(Cl)cccc1[N+](=O)[O-]	-0.1%	2.4%	i	20µM*	i
N#Cc1ncc(Cc2ccccc2)nc1C#N	-7.5%	12.4%	i	14.1µM*	i
CCNc1c(NC(=O)c2cc(OCC)c(OCC)c(OCC)c2)c(=O)oc2ccccc12	/	/	i	6.2%	i
Nc1nc(Cl)nc2c1ncn2[C@@H]1O[C@H](COP(=O)(O)OP(=O)(O)OP(=O)(O)O)[C@@H](O)[C@H]1O	-48.8%	20.6µM*	/	/	/
COc1ccc(-c2nc(Cn3c(SCc4ccccc4F)nc4cccnc43)c(C)o2)cc1	/	/	i	31.6µM*	i
c1ccc(-c2ccc(-c3nccc4ccccc34)[nH]2)cc1	13.0%	/	/	/	/
CC(c1ccccc1)N1C(=O)c2cccnc2C1=O (stereo not drawn)	-0.6%	1.3%	i	2µM*	i
COc1ccc(OCc2ccc(C(=O)O)cc2)cc1	5.6%	5.5%	i	14.1µM*	i
CCCn1c(NC(=O)c2ccc(Br)cc2)nc2ccccc21	-0.1%	1.8%	i	-5.6%	i
Cc1ccc(NC(=O)Cn2c(=O)n(CCCCCC(=O)NCc3ccc(F)cc3)c(=O)c3sccc32)cc1C	/	/	i	20.4%	i
COc1ccc(-c2csc(C(O)c3ccccc3)n2)cc1 (stereo not drawn)	/	11.5%	i	?	i
O=[N+]([O-])c1cccc(C=NNc2ccc3ccccc3n2)c1O	/	2µM*	i	?	/
Cc1ccc(C)c(Cn2c(SCC(=O)NCc3ccccc3)nc3ccccc32)c1	/	/	i	16.3%	i
Cc1nc2c(OCCC3CCCCC3)cccn2c1N(C)C(=O)CCC1CCCC1	/	-50.3%	i	35.5µM*	i
O=C1C(NS(=O)(=O)c2cccs2)=C(N2CCOCC2)C(=O)c2ccccc21	-12.6%	3.0%	i	-10.3%	i
O=C(NC(=S)Nc1ccccc1F)C1CCCCC1	-0.9%	/	/	/	/
CCCCOC(=O)c1cccc(NC(=O)/C=C/c2ccccc2Cl)c1	/	/	i	-6.8%	i
CCc1nc2ccc(C(=O)N3CCN(C(=O)c4ccco4)CC3)cn2c1N(C)C(=O)C1CCCCC1	/	0.3%	i	?	i
CCN1C(=O)[C@H]2[C@@H](c3ccc(-c4ccccc4)cc3)N3CCCC[C@@]3(C(=O)OC)[C@H]2C1=O	?	2.0%	i	35.5µM*	?
Cc1cc(C)c(NS(=O)(=O)c2ccc(-c3cnc(C4CC4)o3)cc2)c(C)c1	/	/	12.6µM*	?	i
O=C(NCc1ccccc1Cl)c1cc2ccccc2o1	/	/	i	11.2µM*	i
